Assay results reported in PubChem BioAssay (NCATS).
Results filed as inconclusive are left out. Where a call stands in place of a potency, no number is given. The source made the active and inactive calls. The call rests on the fitted dose curve; in most records, active means well fitted curve in the direction sought with a large enough effect; inconclusive means small, poorly fitted or top-dose-only effect, or another doubt; inactive means no such curve, though single readings can be large; an effect the other way counts as inactive or inconclusive.

What was measured:
[1] = qHTS of pediatric cancer cell lines to identify multiple opportunities for drug repurposing: Primary screen for LAN-5 cells (AID 1347100); further: potency means the concentration at half of the fitted maximal effect
In short: (§1)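 Viability after 48 h compound treatment at 37C, 500-1,000 cells/well, read as ATP luminescence with CellTiter-Glo. Primary screens used 11-point (MIPE, 0.78 nM-46 µM) or 8-point (NPC, 0.59 nM-46 µM) final concentrations; follow-up screens used 11-point dilutions.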

[2] = qHTS of pediatric cancer cell lines to identify multiple opportunities for drug repurposing: Primary screen for BT-12 cells (AID 1347101); further: nearly all actives have a fitted effect of over 25% in size; further: potency means the concentration at half of the fitted maximal effect
In short: (§2)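 Cells (500-1,000/well) rested 5 h, then received compounds for 48 h; metabolically active cells were measured by CellTiter-Glo luminescence. Final concentrations spanned up to 46 µM (MIPE, 11-point) or 0.59 nM-46 µM (NPC, 8-point) in primary screens, 11-point in follow-ups.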

[3] = qHTS of pediatric cancer cell lines to identify multiple opportunities for drug repurposing: Primary screen for Rh18 cells (AID 1347102); further: nearly all actives have a fitted effect of over 65% in size; further: potency means the concentration at half of the fitted maximal effect
In short: as §1

[4] = qHTS of pediatric cancer cell lines to identify multiple opportunities for drug repurposing: Primary screen for OHS-50 cells (AID 1347103); further: nearly all actives have a fitted effect of over 40% in size; further: potency means the concentration at half of the fitted maximal effect
In short: as §2

[5] = qHTS of pediatric cancer cell lines to identify multiple opportunities for drug repurposing: Primary screen for RD cells (AID 1347104); further: nearly all actives have a fitted effect of over 55% in size; further: potency means the concentration at half of the fitted maximal effect
In short: (§3)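 Luminescence from CellTiter-Glo served as readout of metabolically active cells after 48 h compound exposure. Titrations: MIPE 11-point, from 0.78 nM; NPC 8-point, from 0.59 nM (final). Concentration-response curves came straight from the primary screen.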

[6] = qHTS of pediatric cancer cell lines to identify multiple opportunities for drug repurposing: Primary screen for control Hh wild type fibroblast cells (AID 1347106);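 further: series mostly up to about 46 µM; a drop in luminescence marks cytotoxicity and a rise apparent proliferation; nearly all actives have a fitted effect of over 55% in size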
In short: as §1

[7] = qHTS of pediatric cancer cell lines to identify multiple opportunities for drug repurposing: Primary screen for Rh30 cells (AID 1347107); further: series mostly up to about 46 µM; nearly all actives have a fitted effect of over 75% in size
In short: as §1

[8] = qHTS of pediatric cancer cell lines to identify multiple opportunities for drug repurposing: Primary screen for MG 63 (6-TG R) cells (AID 1347105); further: nearly all actives have a fitted effect of over 50% in size
In short: as §3

[9] = qHTS of pediatric cancer cell lines to identify multiple opportunities for drug repurposing: Primary screen for Rh41 cells (AID 1347108); further: nearly all actives have a fitted effect of over 70% in size; further: potency means the concentration at half of the fitted maximal effect
In short: as §3

In the case of `CN1C(=O)C(Cc2c[nH]c3ccccc23)NC1=S` (configuration not stated), the Potency [1] is reported as “inactive”, the Potency [2] is reported as “inactive” and the Potency [3] is reported as “inactive”. The Potency [4] was “inactive”, the Potency [5] was “inactive” and the Potency [6] was “inactive”. The Potency [7] was “inactive”.
For `CN1CC(=O)N2C(Cc3c([nH]c4ccccc34)[C@H]2c2ccc3c(c2)OCO3)C1=O` (some centres not stated), the Potency [1] was “inactive”, the Potency [2] was “inactive” and the Potency [3] was “inactive”. For the same molecule, the Potency [5] was “inactive”, the Potency [6] was “inactive” and the Potency [7] was “inactive”.
For `Cc1ccc2c(c1)c1c(n2CCc2ccc(C)nc2)CCN(C)C1`, the Potency [1] was “inactive”, the Potency [2] was “inactive” and the Potency [3] was “inactive”. For the same molecule, the Potency [5] was “inactive”, the Potency [8] was “inactive” and the Potency [6] was “inactive”. For the same molecule, the Potency [7] was “inactive” and the Potency [9] was “inactive”.
In the case of `CCN(CCO)CCCOc1ccc2c(Nc3cc(CC(=O)Nc4cccc(F)c4)[nH]n3)ncnc2c1`, the Potency [1] is reported as 37.2 nM (active), the Potency [2] is reported as “inactive” and the Potency [3] is reported as “inactive”. For the same molecule, the Potency [5] was “inactive”, the Potency [6] was “inactive” and the Potency [7] was “inactive”.
In the case of `FC(F)(F)c1ccc(C=Cc2nc(COc3ccc(CCCCn4ccnn4)cc3)co2)cc1`, the Potency [1] is reported as 5.9 nM (active), the Potency [2] is reported as 6.1 nM (active) and the Potency [4] is reported as 7.7 nM (active). For the same molecule, the Potency [5] was 11.8 nM (active), the Potency [6] was “inactive” and the Potency [9] was 469 nM (active).
In the case of `CCC[C@H](Nc1nc(-c2ccc(NC(=O)NCC)c(OC)c2)ncc1C)c1cccnc1`, the Potency [1] is reported as 10.5 nM (active), the Potency [2] is reported as 10.9 nM (active) and the Potency [3] is reported as “inactive”. For the same molecule, the Potency [4] was 13.7 nM (active), the Potency [8] was “inactive” and the Potency [6] was “inactive”. The Potency [7] was “inactive”.
With `CC[C@H]1OC(=O)[C@H](C)[C@@H](O[C@H]2C[C@@](C)(OC)[C@@H](O)[C@H](C)O2)[C@H](C)[C@@H](O[C@@H]2O[C@H](C)C[C@H](N(C)C)[C@H]2O)[C@](C)(O)C[C@H](C)C(=NOCOCCOC)[C@H](C)[C@@H](O)[C@]1(C)O` the Potency [1] was “inactive”, the Potency [2] was “inactive” and the Potency [3] was “inactive”. The Potency [5] was “inactive”, the Potency [8] was “inactive” and the Potency [6] was “inactive”. The Potency [7] was “inactive” and the Potency [9] was “inactive”.
With `CN(C)c1ccc(-c2nc3ncc(Cl)c(N4CCN(CC(=O)Nc5nccs5)CC4)c3[nH]2)cc1` the Potency [1] was 833 nM (active), the Potency [2] was “inactive” and the Potency [8] was “inactive”. The Potency [6] was “inactive”.
With `O=c1cc(-c2ccc(O)c(O)c2)oc2cc(O)cc(O)c12` the Potency [1] was “inactive”, the Potency [2] was “inactive” and the Potency [3] was “inactive”. The Potency [5] was “inactive”, the Potency [8] was “inactive” and the Potency [6] was “inactive”. The Potency [7] was “inactive”.
In the case of `CC(C)CNc1ccnc(NCc2csc(-c3ccccc3)n2)n1`, the Potency [1] is reported as 14800 nM (active), the Potency [2] is reported as 6850 nM (active) and the Potency [3] is reported as 23500 nM (active). The Potency [4] was 6110 nM (active), the Potency [5] was 29600 nM (active) and the Potency [6] was “inactive”. The Potency [7] was “inactive”.
For `CCCCCCCCCCCCCCCC(=O)O[C@H]1[C@@H](O)[C@@H](O)[C@@H]([C@H](NC(=O)[C@@H]2C[C@@H](CCC)CN2C)[C@H](C)Cl)O[C@@H]1SC`, the Potency [1] was “inactive”, the Potency [2] was “inactive” and the Potency [3] was “inactive”. The Potency [4] was “inactive”, the Potency [8] was “inactive” and the Potency [6] was “inactive”. For the same molecule, the Potency [7] was “inactive”.
In the case of `C#CCN(C)CC1=Cc2ccccc2Oc2ccccc21`, the Potency [1] is reported as “inactive”, the Potency [2] is reported as “inactive” and the Potency [3] is reported as “inactive”. For the same molecule, the Potency [6] was “inactive”.
For `Nc1ncnc2c1c(-c1cccc(OCc3ccccc3)c1)cn2C1CC(CN2CCC2)C1` (configuration not stated), the Potency [1] was 4690 nM (active), the Potency [2] was “inactive” and the Potency [3] was “inactive”. The Potency [4] was 968 nM (active), the Potency [5] was 7430 nM (active) and the Potency [6] was “inactive”. The Potency [9] was 2960 nM (active).
In the case of `Cc1ccc(C(=O)N(CCCN)[C@@H](c2nc3cc(Cl)ccc3c(=O)n2Cc2ccccc2)C(C)C)cc1`, the Potency [1] is reported as 1 nM (active), the Potency [2] is reported as 1 nM (active) and the Potency [4] is reported as 1 nM (active). The Potency [6] was “inactive” and the Potency [7] was “inactive”.
With `Nc1ccn([C@@H]2O[C@H](CO)[C@@H](O)[C@H]2O)c(=O)n1` the Potency [1] was 93.5 nM (active), the Potency [3] was “inactive” and the Potency [4] was 13700 nM (active). For the same molecule, the Potency [5] was “inactive”, the Potency [8] was “inactive” and the Potency [6] was “inactive”. The Potency [7] was “inactive”.
For `CC(C)N(CCCNC(=O)Nc1ccc(C(C)(C)C)cc1)C[C@H]1O[C@@H](n2cc(Br)c3c(N)ncnc32)[C@H](O)[C@H]1O`, the Potency [1] was 23500 nM (active), the Potency [2] was 24300 nM (active) and the Potency [3] was 20900 nM (active). For the same molecule, the Potency [4] was 24300 nM (active), the Potency [5] was 29600 nM (active) and the Potency [9] was 18700 nM (active).
